Data on nine compounds can be found in PubChem BioAssay (NCI).

Common to all, as to test: NCI-60 one-dose screen, 48 h (100 = growth as untreated, 0 = no growth, -100 = all killed)
The test system of one test is NCI-H23 lung. The conditions noted are these: 10 µM unless noted.
Another test relates to NCI-H226 lung. Particulars: 10 µM unless noted.
Another test concerns NCI-H322M lung. Particulars: 10 µM unless noted.
The next test deals with NCI-H460 lung. The conditions noted are these: 10 µM unless noted.
A further test has as its system HOP-92 NSCLC. Particulars: 10 µM.
Another test has as its system NCI-H522 lung. The conditions noted are these: 10 µM.
Another test has as its system A549/ATCC NSCLC. Particulars: 10 µM unless noted.
The test system of the next test is 786-0 renal. Particulars: 10 µM unless noted.
Another test relates to COLO 205 colon. Particulars: 10 µM unless noted.
In a further test the test system is DU-145 prostate. Particulars: 10 µM unless noted.
For another test, the system named is K-562 leukemia. Particulars: 10 µM unless noted.
The next test relates to MALME-3M melanoma. Particulars: 10 µM unless noted.
The subject of another test is MDA-MB-231 breast. The conditions noted are these: 10 µM unless noted.
In the next test the test system is RXF 393 renal. The conditions noted are these: 10 µM unless noted.
For a further test, the system named is SF-268 CNS. The conditions noted are these: 10 µM unless noted.
For a further test, the system named is SF-295 CNS. The conditions noted are these: 10 µM unless noted.
A further test concerns SF-539 CNS. Particulars: 10 µM unless noted.
Another test concerns UACC-257 melanoma. Particulars: 10 µM unless noted.
The next test relates to HOP-62 NSCLC. Particulars: 10 µM unless noted.
A further test concerns M14 melanoma. Particulars: 10 µM unless noted.

The structures appear in SMILES notation. Compounds without any hit were thinned out: in the full panel of roughly 83,000, 20% have a hit.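 The test compound was applied at a single concentration to cells in 96-well plates for 48 hours, and percent growth was recorded.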 Values without a mark were called inactive. Active and inactive are the calls of the source. How the source made its calls: active means growth percent below 10; inactive means the rest.

As for `CCOC(=O)C1=C(C(F)(F)F)NC(=O)NC1CN1C(=O)c2ccccc2C1=O` (stereo unspecified), the growth in the test on NCI-H23 lung was 99.3%; in the test on NCI-H226 lung, 111%; in the test with NCI-H322M lung, 107%; in the test on NCI-H460 lung, 112%; with HOP-92 NSCLC, 60.8%; with NCI-H522 lung, 115%. Also, the growth is 115% in the test on A549/ATCC NSCLC; 104% with 786-0 renal; 116% with COLO 205 colon; 106% in the test on DU-145 prostate; 76.1% with K-562 leukemia; 113% in the test on MALME-3M melanoma. For the same compound, the growth is 100% in the test on MDA-MB-231 breast; 106% with RXF 393 renal; 103% in the test with SF-268 CNS; 104% in the test with SF-295 CNS; 100% in the test with SF-539 CNS; 103% with UACC-257 melanoma.
Consider `Cc1ccc(C(=O)NN)cc1`, for which the growth with NCI-H23 lung was 101%; with NCI-H226 lung it was 109%; in the test on NCI-H322M lung it was 127%; in the test on HOP-62 NSCLC it was 104%; with NCI-H522 lung, 102%; in the test on 786-0 renal, 106%. Besides, the growth in the test with COLO 205 colon was 115%; with K-562 leukemia, 91.6%; with MALME-3M melanoma, 117%; with RXF 393 renal, 103%; in the test on SF-295 CNS, 111%; with SF-539 CNS, 114%. Also, the growth in the test on M14 melanoma was 113%.
`Cc1nc2ccccc2c(=O)n1-c1cccc(OCc2cn(-c3cccc(O)c3)nn2)c1`: the growth with NCI-H23 lung was 95.1%; in the test with NCI-H226 lung, 105%; in the test on NCI-H322M lung, 101%; in the test with HOP-62 NSCLC, 93.4%; with NCI-H522 lung it was 72.1%; in the test on A549/ATCC NSCLC, 95.3%. The growth was 107% in the test with 786-0 renal; 122% in the test with COLO 205 colon; 100% with DU-145 prostate; 88.2% in the test on K-562 leukemia; 104% in the test with MALME-3M melanoma; 78.3% in the test with MDA-MB-231 breast. Further, the growth with RXF 393 renal is 105%; with SF-268 CNS it was 88.4%; with SF-295 CNS, 93.8%; in the test with SF-539 CNS, 100%; in the test on UACC-257 melanoma, 94.9%; in the test with M14 melanoma it was 94.4%.
`COc1ccc(-c2nc(SCC(C)C)nc(Nc3ccc(C)cc3)c2C#N)cc1`: the growth with NCI-H23 lung is 73.9%; in the test with NCI-H226 lung, 65.6%; in the test on NCI-H322M lung, 52.9%; in the test with HOP-62 NSCLC, 88.5%; in the test with NCI-H522 lung, 81.4%; with A549/ATCC NSCLC, 52.6%. Further, the growth with 786-0 renal is 24.4%; in the test on COLO 205 colon, 46.6%; in the test on DU-145 prostate it was 85.9%; in the test with K-562 leukemia, 68.8%; in the test on MALME-3M melanoma, 74.3%; with MDA-MB-231 breast, 68.4%. Besides, the growth is 88.2% with RXF 393 renal; 85.3% in the test with SF-268 CNS; 64.4% in the test with SF-295 CNS; 63.5% in the test with SF-539 CNS; 103% with UACC-257 melanoma; 88.8% with M14 melanoma.
`BrCCCOc1ccc(Oc2ccc(OCCCBr)cc2)cc1`: the growth with NCI-H23 lung was 109%; in the test with NCI-H226 lung, 99.6%; in the test with NCI-H322M lung, 123%; with HOP-62 NSCLC it was 108%; in the test on A549/ATCC NSCLC, 94.7%; in the test on 786-0 renal, 88.9%. For the same compound, the growth with COLO 205 colon is 134%; in the test on DU-145 prostate, 116%; in the test on K-562 leukemia, 109%; in the test with MALME-3M melanoma it was 117%; with MDA-MB-231 breast it was 104%; in the test on RXF 393 renal it was 80.8%. Further, the growth is 111% with SF-268 CNS; 116% with SF-295 CNS; 113% in the test with SF-539 CNS; 90.4% with UACC-257 melanoma; 102% in the test on M14 melanoma.
Take `CC1=C(C)C[C@]2(C(=O)O[C@H]3CCCC[C@@H]32)[S@](=O)C1`: the growth in the test on NCI-H23 lung is 97.9%; in the test on NCI-H226 lung, 109%; with NCI-H322M lung, 106%; in the test on HOP-62 NSCLC it was 106%; in the test on NCI-H522 lung it was 82.9%; in the test on A549/ATCC NSCLC it was 96.5%. Further, the growth in the test with 786-0 renal was 102%; in the test with COLO 205 colon, 108%; in the test on DU-145 prostate it was 107%; in the test on K-562 leukemia, 102%; in the test on MALME-3M melanoma, 110%; in the test with MDA-MB-231 breast, 125%. Also, the growth in the test with RXF 393 renal is 112%; with SF-268 CNS, 96.4%; in the test on SF-295 CNS it was 106%; in the test on SF-539 CNS, 114%; in the test on UACC-257 melanoma, 97.7%; in the test with M14 melanoma, 103%.
For the compound `CC[n+]1c(C)ccc2cc(C)ccc21`, the growth in the test with NCI-H23 lung was 96%; with NCI-H226 lung, 93.6%; in the test on NCI-H322M lung, 111%; in the test on HOP-62 NSCLC, 97.5%; in the test with A549/ATCC NSCLC it was 75.3%; in the test with COLO 205 colon, 101%. For the same compound, the growth with DU-145 prostate was 126%; with K-562 leukemia, 91.2%; with MALME-3M melanoma it was 131%; in the test with MDA-MB-231 breast, 91.7%; with RXF 393 renal it was 111%; with SF-268 CNS, 102%. The growth in the test on SF-295 CNS was 119%; with SF-539 CNS, 110%; in the test with UACC-257 melanoma, 105%.
Take `COC(=O)c1c[n+]([O-])ccc1OC`: the growth in the test on NCI-H23 lung is 106%; with NCI-H226 lung, 107%; with NCI-H322M lung it was 97.1%; in the test with HOP-62 NSCLC, 97.1%; in the test with A549/ATCC NSCLC, 105%; with 786-0 renal, 100%. Further, the growth with COLO 205 colon is 109%; in the test with DU-145 prostate it was 114%; with K-562 leukemia it was 71.1%; in the test on MALME-3M melanoma it was 92.1%; in the test on MDA-MB-231 breast it was 99.4%; in the test with RXF 393 renal, 108%. The growth is 116% with SF-268 CNS, 88.1% in the test with SF-295 CNS, 122% in the test with SF-539 CNS and 104% in the test with M14 melanoma.
In the case of `COc1cc2c(/C=C3\C(=O)Nc4ccc(Br)cc43)c(Cl)n(C)c2cc1C`, the growth was 20.6% in the test on NCI-H23 lung; 45.1% with NCI-H226 lung; 17.2% with NCI-H322M lung; 8.86% (active) in the test with NCI-H460 lung; -4.95% (active) with HOP-92 NSCLC; -3.92% (active) in the test on NCI-H522 lung. Moreover, the growth was 24% in the test with A549/ATCC NSCLC; -17.3% (active) in the test on 786-0 renal; 6.03% (active) in the test with COLO 205 colon; 17.5% with DU-145 prostate; 6.73% (active) in the test with K-562 leukemia; 21.9% with MALME-3M melanoma. The growth in the test with MDA-MB-231 breast was 7.42% (active); in the test with RXF 393 renal it was -23.9% (active); in the test with SF-268 CNS, 29.6%; in the test on SF-295 CNS, 9.82% (active); with SF-539 CNS it was 7.51% (active); in the test with UACC-257 melanoma, 28.8%.
